The results in this text go back to PubChem BioAssay (EPA / NIEHS).

Where “and” joins values, the source holds several entries; their conditions need not be identical. Identical values can stand only once. Inconclusive results are not listed. Some compounds were tested as several samples or in several runs, with calls that do not always agree. Calls of active or inactive are those of the source. Rule for the calls, unless noted: active = hit-call score of the fitted dose curve at least 0.9, where 1 is the maximum; inactive = score below 0.9.

A short description of experiment [1]: BSK_LPS_SRB: Viability Assessment in the BioMAP Diversity Plus: LPS Assay (AID 2283079).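 Note: total protein by sulforhodamine B absorbance as a cytotoxicity measure; measured one day after compound addition; fitted in both directions against DMSO so loss or gain of signal counts.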 As to conditions: primary human HUVEC with PBMC. The procedure, abridged: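 HUVEC + PBMC co-culture, LPS-stimulated; compound 24 h. 10% TCA fix, 0.1% SRB stain, A560. Bidirectional fit vs DMSO.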
Read-out in experiment [2]: Interleukin-1 alpha (IL1a), IL1A (gene 3552)
The experiment is described as follows: BSK_LPS_IL1a: BioMAP Diversity Plus: LPS Assay for Interleukin-1 alpha (IL1a) Biomarker Activity (AID 2283080). To be noted: primary human HUVEC with PBMC; actives raise or lower the signal. The procedure, abridged: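 HUVEC/PBMC co-culture, LPS system; 24 h after dosing; IL-1a by ELISA; gain or loss of signal fitted bidirectionally vs DMSO baseline.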

A short description of experiment [3]: BSK_LPS_PGE2: BioMAP Diversity Plus: LPS Assay for Prostaglandin E2 (PGE2) Biomarker Activity (AID 2283082). To be noted: primary human HUVEC with PBMC; actives raise or lower the signal. The procedure, abridged:
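LPS-activated HUVEC/PBMC co-culture; cmpd dosed, 24 h; PGE2 by ELISA; bidirectional fit vs DMSO; SRB (0.1%, TCA-fixed, 560 nm) in parallel plates for overt cytotox.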

Read-out in experiment [4]: Macrophage colony-stimulating factor (MCSF), CSF1 (gene 1435)
Description: BSK_LPS_MCSF: BioMAP Diversity Plus: LPS Assay for Macrophage colony-stimulating factor (MCSF) Biomarker Activity (AID 2283083). To be noted: primary human HUVEC with PBMC; actives raise or lower the signal. The procedure, abridged: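 HUVEC + PBMC co-culture (human primary), 24 h post-dose; M-CSF by ELISA; gain/loss of signal fitted bidirectionally vs DMSO baseline.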

Read-out in experiment [5]: Tissue Factor, F3 (gene 2152)
Description: BSK_LPS_TissueFactor: BioMAP Diversity Plus: LPS Assay for Tissue Factor Biomarker Activity (AID 2283084). To be noted: primary human HUVEC with PBMC; actives raise or lower the signal. The procedure, abridged:
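HUVEC/PBMC co-culture, LPS-activated; CD142 ELISA read 24 h post-dose; bidirectional curve fit vs DMSO negative control.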

Read-out in experiment [6]: Tumor necrosis factor (Homo sapiens) (UniProt P01375)
The experiment is described as follows: BSK_LPS_TNFa: BioMAP Diversity Plus: LPS Assay for Tumour Necrosis Factor alpha (TNFa) Biomarker Activity (AID 2283085). To be noted: primary human HUVEC with PBMC; actives raise or lower the signal. The procedure, abridged: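 Read-out is ELISA of TNFa in primary human endothelial cell–PBMC co-cultures at 24 h after compound. Activity in either direction was fitted against DMSO.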

Read-out in experiment [7]: Vascular cell adhesion molecule 1 (VCAM1), VCAM1 (gene 7412)
The experiment is described as follows: BSK_LPS_VCAM1: BioMAP Diversity Plus: LPS Assay for Vascular cell adhesion molecule 1 (VCAM1) Biomarker Activity (AID 2283086). As to conditions: primary human HUVEC with PBMC; actives raise or lower the signal. The procedure, abridged: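 HUVEC + PBMC co-culture, LPS system; compound 24 h; VCAM-1 by ELISA; bidirectional fit vs DMSO control; parallel SRB (0.1%, TCA-fixed, 560 nm) for cytotoxicity.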

Read-out in experiment [8]: CD38, CD38 (gene 952)
Description: BSK_SAg_CD38: BioMAP Diversity Plus: SAg Assay for CD38 Biomarker Activity (AID 2283087). As to conditions: primary human HUVEC with PBMC; actives raise or lower the signal. The procedure, abridged: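 Human HUVEC plus PBMC co-culture stimulated with superantigen; CD38 measured by ELISA 24 h after chemical dosing. Fluorescence read-out, bidirectional fit against DMSO; cytotoxicity tracked in parallel by SRB and Alamar Blue.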

Read-out in experiment [9]: CD40, CD40 (gene 958)
The experiment is described as follows: BSK_SAg_CD40: BioMAP Diversity Plus: SAg Assay for CD40 Biomarker Activity (AID 2283088). To be noted: primary human HUVEC with PBMC; actives raise or lower the signal. The procedure, abridged:
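HUVEC/PBMC co-culture, 24 h post-dose; CD40 by ELISA, fluorescence intensity; bidirectional fit vs DMSO negative control.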

Read-out in experiment [10]: CD69, CD69 (gene 969)
The experiment is described as follows: BSK_SAg_CD69: BioMAP Diversity Plus: SAg Assay for CD69 Biomarker Activity (AID 2283089).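 Note: cell surface CD69 protein quantified by ELISA with fluorescence detection.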 To be noted: primary human HUVEC with PBMC; actives raise or lower the signal. The procedure, abridged: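 Endothelial/PBMC co-culture; chemical added; 24 h incubation; CD69 ELISA with fluorescence detection; bidirectional fit vs DMSO.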

Read-out in experiment [11]: Monocyte Chemoattractant Protein-1 (MCP1), CCL2 (gene 6347)
The experiment is described as follows: BSK_SAg_MCP1: BioMAP Diversity Plus: SAg Assay for Monocyte Chemoattractant Protein-1 (MCP1) Biomarker Activity (AID 2283090). As to conditions: primary human HUVEC with PBMC; actives raise or lower the signal. The procedure, abridged: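 MCP-1 levels in the endothelial–PBMC SAg co-culture were quantified by ELISA at 24 h post-dosing; both increases and decreases versus DMSO scored. Cytotoxicity monitored by SRB total protein in parallel cultures.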

Read-out in experiment [12]: Monokine induced gamma interferon (MIG), CXCL9 (gene 4283)
The experiment is described as follows: BSK_SAg_MIG: BioMAP Diversity Plus: SAg Assay for Monokine induced gamma interferon (MIG) Biomarker Activity (AID 2283092). To be noted: primary human HUVEC with PBMC; actives raise or lower the signal. The procedure, abridged:
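Measures CXCL9 protein by ELISA in a human vascular primary-cell co-culture (umbilical vein endothelium with PBMC) 24 h after chemical addition. Activity is scored up or down from the DMSO control.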

Experiment [13] is described as follows: BSK_SAg_PBMCCytotoxicity: PBMC Cytotoxicity Assessment in the BioMAP Diversity Plus: SAg Assay (AID 2283093).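 Note: PBMC superantigen activated with SEB plus TSST-1 one hour after compound addition; PBMC viability measured as Alamar Blue reduction fluorescence at 546/580 nm; fitted both ways against DMSO so a hit may be loss or gain of signal.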 To be noted: primary human HUVEC with PBMC. The procedure, abridged:
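Compound added to 75,000 PBMC/well for 1 h; SEB and TSST-1 then added at 20 ng/mL final each; 90 h incubation; Alamar Blue 6 h; read 546/580 nm ex/em. Activity fitted bidirectionally relative to DMSO baseline.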

Read-out in experiment [14]: Interleukin-8 (IL8), CXCL8 (gene 3576)
The experiment is described as follows: BSK_SAg_IL8: BioMAP Diversity Plus: SAg Assay for Interleukin-8 (IL8) Biomarker Activity (AID 2283094). To be noted: primary human HUVEC with PBMC; actives raise or lower the signal. The procedure, abridged:
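ELISA read-out of IL-8 in a primary human vascular co-culture (umbilical vein endothelium plus PBMC), taken 24 h after compound addition. Values derive from bidirectional fits against DMSO negative controls.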

Experiment [15] can be described thus: BSK_SAg_Proliferation: Cell Proliferation Assessment in the BioMAP Diversity Plus: SAg Assay (AID 2283095).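 Note: relative cell number as total protein by SRB absorbance in sub-confluent culture.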 To be noted: primary human HUVEC with PBMC. The procedure, abridged:
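Cells (endothelium plus PBMC, human primary) were dosed with chemical, cultured 96 h, fixed in 10% TCA and stained with 0.1% SRB. Absorbance at 560 nm gave relative protein, fitted bidirectionally relative to DMSO.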

Experiment [16] is described as follows: BSK_SAg_SRB: Viability Assessment in the BioMAP Diversity Plus: SAg Assay (AID 2283096).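 Note: cells read one day after compound addition; hits may be either gain or loss of signal compared with DMSO.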 As to conditions: primary human HUVEC with PBMC. The procedure, abridged:
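Total protein by sulforhodamine B staining, 24 h after dosing, in HUVEC–PBMC co-culture; DMSO-referenced bidirectional fitting.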

Experiment [17] has as its target bovine Estrogen Receptor (ER), ESR1 (gene 407238) (UniProt P49884). The experiment is described as follows: NVS_NR_bER: NovaScreen (NVS) Nuclear Receptor Binding Assay for bovine Estrogen Receptor (ER) (AID 2283345; active = hit-call score of the fitted dose curve at least 0.9, where 1 is the maximum;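 note: actives lower the bound radioligand count which means they displace the ER ligand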). The procedure, abridged:
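Scintillation counting of displaced radioligand gave the readout; bovine uterine membrane extract supplied the receptor. Measured 18 h post-dose, normalized to DMSO baseline. Single 25 uM duplicate screen preceded concentration-response follow-up.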

Experiment [18] in a line: TOX21_p53_BLA_p3_viability: Viability Assessment in the Tox21 HCT-116 p53 Agonism Beta-lactamase Assay, Phase 3 (AID 2283593; active = hit-call score of the fitted dose curve at least 0.9, where 1 is the maximum;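 note: cells exposed to compound for 16 h before reading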). The procedure, abridged:
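Cellular ATP was quantified by CellTiter-Glo luminescence, read after 30 min at room temperature. Beforehand, HCT116 cells (4000/well) received compound 5 h post-seeding, 217-fold diluted from DMSO, then incubated 16 h at 37C.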

The nature of experiment [19]: TOX21_p53_BLA_p4_viability: Viability Assessment in the Tox21 HCT-116 p53 Agonism Beta-lactamase Assay, Phase 4 (AID 2283597; active = hit-call score of the fitted dose curve at least 0.9, where 1 is the maximum;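 note: hits lower the luminescence signal meaning cytotoxicity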). The procedure, abridged: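 We seeded HCT116 p53 reporter cells at 4000/well and waited 5 h. We then added compounds in DMSO at a 217-fold dilution and incubated for 16 h. Viability was read as CellTiter-Glo luminescence after 30 min at RT.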

A short description of experiment [20]: TOX21_p53_BLA_p5_viability: Viability Assessment in the Tox21 HCT-116 p53 Agonism Beta-lactamase Assay, Phase 5 (AID 2283600; active = hit-call score of the fitted dose curve at least 0.9, where 1 is the maximum). The procedure, abridged: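 Compounds, pinned from DMSO at 217-fold dilution, were left on the cells for 16 h. The viability endpoint was ATP content measured by CellTiter-Glo luminescence, where falling signal reflects cytotoxicity.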

As a reminder, the AC50 is the concentration giving half of the maximal activity seen.

Chain of Tumor necrosis factor (Homo sapiens) (P01375 whole entry, looked up): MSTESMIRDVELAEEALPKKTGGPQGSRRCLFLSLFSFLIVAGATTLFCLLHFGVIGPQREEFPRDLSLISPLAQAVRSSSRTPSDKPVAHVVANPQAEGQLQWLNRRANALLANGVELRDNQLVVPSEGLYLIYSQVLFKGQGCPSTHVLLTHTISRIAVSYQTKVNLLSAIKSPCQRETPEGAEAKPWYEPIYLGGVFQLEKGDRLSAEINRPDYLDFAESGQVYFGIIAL
Chain of bovine Estrogen Receptor (ER), ESR1 (gene 407238) (P49884 whole entry, looked up): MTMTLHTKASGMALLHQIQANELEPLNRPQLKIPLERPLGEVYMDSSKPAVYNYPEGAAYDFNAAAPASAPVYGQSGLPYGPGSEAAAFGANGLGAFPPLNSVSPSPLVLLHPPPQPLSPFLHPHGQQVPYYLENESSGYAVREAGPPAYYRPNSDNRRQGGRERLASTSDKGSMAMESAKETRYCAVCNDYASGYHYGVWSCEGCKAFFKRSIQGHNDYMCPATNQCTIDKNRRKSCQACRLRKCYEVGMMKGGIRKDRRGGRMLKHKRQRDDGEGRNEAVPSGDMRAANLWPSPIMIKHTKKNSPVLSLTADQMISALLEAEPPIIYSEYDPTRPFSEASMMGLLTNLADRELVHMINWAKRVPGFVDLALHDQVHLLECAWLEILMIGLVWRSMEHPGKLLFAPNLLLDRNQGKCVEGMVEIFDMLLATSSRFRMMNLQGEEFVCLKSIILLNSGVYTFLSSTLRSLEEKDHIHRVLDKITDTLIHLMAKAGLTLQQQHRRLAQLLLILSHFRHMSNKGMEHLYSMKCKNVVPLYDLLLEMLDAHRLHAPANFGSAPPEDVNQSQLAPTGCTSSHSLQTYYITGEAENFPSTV

On to `[Cd+2].[Cl-].[Cl-]`, for which the result in [1], in experiment [2], in [3], in [5], in [6] and in experiment [12] was inactive. Besides, the result in experiment [16], in [17], in experiment [18] and in experiment [19] was inactive. Also, the AC50 in [4] was 19.5 µM (active) and 31.2 µM (active); in experiment [6], 33 µM (active); in experiment [7] it was 30 µM (active) and 35.9 µM (active); in experiment [8], 35.3 µM (active) and 15.6 µM (active); in [9], 30.2 µM (active) and 34.7 µM (active); in experiment [10], 32.4 µM (active) and 30.4 µM (active). Also, the AC50 in [11] is 33 µM (active) and 34.4 µM (active); in experiment [13], 20 µM (active) and 30.4 µM (active); in [14], 34.9 µM (active) and 31.4 µM (active); in experiment [15], 14 µM (active) and 13.4 µM (active); in experiment [18] it was 69.2 µM (active); in experiment [19], 68.6 µM (active). In addition, the AC50 in experiment [20] was 76.2 µM (active).
